The record followed here is PubChem BioAssay (NCI).

The panel holds about 83,000 compounds, 20% with a hit somewhere; the sample as a whole holds those more often.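 Cells were grown in 96-well plates and exposed to the test compound at a single concentration for 48 hours; results are reported as percent growth, with values below 10 considered active.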 Unmarked numbers belong to inactive results. Active and inactive are the calls of the source.

Test systems include NCI-H23 lung; NCI-H226 lung; NCI-H322M lung; HOP-62 NSCLC; NCI-H460 lung; HOP-92 NSCLC; NCI-H522 lung; A549/ATCC NSCLC; 786-0 renal; COLO 205 colon.
Common to all, as to assay: NCI-60 one-dose screen, 48 h (100 = growth as untreated, 0 = no growth, -100 = all killed)
Common to all, as to conditions: 10 µM

For the molecule `Cn1cc(-c2cc(N)n3nc(-c4c[nH]c5ccc(Br)cc45)cc3n2)c2cccnc21`, the growth is -84% (active) in the assay with NCI-H23 lung; -71.2% (active) in the assay on NCI-H226 lung; -42% (active) with NCI-H322M lung; -89.6% (active) with HOP-62 NSCLC; -35.7% (active) with NCI-H460 lung; -67.7% (active) in the assay on HOP-92 NSCLC. Moreover, the growth was -82.8% (active) with NCI-H522 lung, -80% (active) with A549/ATCC NSCLC, -80.2% (active) in the assay on 786-0 renal and -85.8% (active) in the assay on COLO 205 colon.

As for `N#Cc1ccc(-c2nn(-c3ccc(C(=O)O)cc3)cc2CNc2cc(Cl)cc(Cl)c2)cc1`, the growth with NCI-H23 lung was 18.7%; in the assay on NCI-H226 lung, 47.2%; with NCI-H322M lung it was 58%; with HOP-62 NSCLC, 41.8%; with NCI-H460 lung, 32.3%; in the assay with HOP-92 NSCLC, 46.8%. Also, the growth in the assay with NCI-H522 lung was 73.1%; in the assay with A549/ATCC NSCLC it was 53.7%; with 786-0 renal, 36%; with COLO 205 colon, 109%.

Regarding `C=C(C)[C@@H]1CC[C@]2(C(=O)OC)CC[C@]3(C)[C@H](CC[C@@H]4[C@@]5(C)CC[C@H](N)C(C)(C)[C@@H]5CC[C@]43C)[C@@H]12`, the growth was -94.8% (active) in the assay with NCI-H23 lung; -89.3% (active) in the assay on NCI-H226 lung; -96.5% (active) in the assay on NCI-H322M lung; -81.6% (active) in the assay with HOP-62 NSCLC; -53.7% (active) in the assay with NCI-H460 lung; -68.9% (active) in the assay on HOP-92 NSCLC. The growth was -77.8% (active) in the assay on NCI-H522 lung, -86.9% (active) with A549/ATCC NSCLC, -98% (active) in the assay with 786-0 renal and -68.9% (active) in the assay on COLO 205 colon.

For the molecule `N#Cc1c(NC(=O)c2ccc(C(F)(F)F)cc2)sc2c1CCC(O)=C2`, the growth is 23.9% with NCI-H23 lung; 46.9% in the assay on NCI-H226 lung; 46.1% with NCI-H322M lung; 26.3% with HOP-62 NSCLC; 14.6% in the assay with NCI-H460 lung; 38.7% in the assay on HOP-92 NSCLC. Further, the growth in the assay on NCI-H522 lung was 1.61% (active); with A549/ATCC NSCLC, 34.7%; in the assay with 786-0 renal it was 53.3%; in the assay on COLO 205 colon, 60.9%.

Consider `COc1ccccc1[C@H]1C(C(=O)c2ccc(Cl)cc2)C2(N[C@@H]1c1ccccc1)C(=O)Nc1ccc(Cl)cc12` (stereo not given in full), for which the growth in the assay on NCI-H23 lung is -1.97% (active); with NCI-H226 lung, 4.06% (active); in the assay with NCI-H322M lung, 32.9%; in the assay with HOP-62 NSCLC it was 26%; in the assay with NCI-H460 lung, 8.58% (active); in the assay on HOP-92 NSCLC it was 7.15% (active). Moreover, the growth in the assay on NCI-H522 lung was -5.89% (active); with A549/ATCC NSCLC, 15.8%; with 786-0 renal, 8.8% (active); in the assay with COLO 205 colon, -69.7% (active).

On to `COc1ccc2nc(Cl)c(-c3cc(-c4ccccc4)nc(N)n3)cc2c1`, for which the growth in the assay with NCI-H23 lung was 37.7%; with NCI-H226 lung, 27.1%; in the assay with NCI-H322M lung, 60.7%; in the assay with HOP-62 NSCLC it was 40.8%; in the assay on NCI-H460 lung, 3.53% (active); in the assay with HOP-92 NSCLC, 48.5%. Besides, the growth is 46.8% in the assay on NCI-H522 lung, 72.7% in the assay with A549/ATCC NSCLC, 4.34% (active) in the assay with 786-0 renal and 53.7% in the assay with COLO 205 colon.

Turning to `O=C(CSc1nnc(-c2ccc3nc(-c4ccc(Cl)cc4)[nH]c3c2)o1)Nc1ccc(Br)cc1`, the growth with NCI-H23 lung is -82.9% (active); with NCI-H226 lung, -62.9% (active); in the assay with NCI-H322M lung, -40.8% (active); with HOP-62 NSCLC it was -66.9% (active); in the assay on NCI-H460 lung, -82.7% (active); in the assay with HOP-92 NSCLC, -11.3% (active). Moreover, the growth was -67.9% (active) in the assay on NCI-H522 lung, -54.9% (active) with A549/ATCC NSCLC, -74.9% (active) in the assay on 786-0 renal and 0.691% (active) in the assay on COLO 205 colon.

As for `O=C1CCC(N2Cc3cc(CC(=O)Nc4ccc(N5CCCCC5)cc4)ccc3C2=O)C(=O)N1` (stereo not given), the growth was 93.8% in the assay on NCI-H23 lung; 16.3% with NCI-H226 lung; 56.6% in the assay on NCI-H322M lung; 23.5% with HOP-62 NSCLC; 98.6% with NCI-H460 lung; -5.24% (active) in the assay with HOP-92 NSCLC. In addition, the growth in the assay with NCI-H522 lung is 65.3%; with A549/ATCC NSCLC, 68.3%; in the assay on 786-0 renal it was 42.5%; in the assay on COLO 205 colon it was 37.5%.

For the molecule `O=C(NO)c1ccc(-c2nc3ccc4[nH]ncc4c3c3c2CCCC3)cc1`, the growth with NCI-H23 lung was -56.7% (active); in the assay on NCI-H226 lung, -28.8% (active); in the assay on NCI-H322M lung, -1.64% (active); in the assay on HOP-62 NSCLC it was 0.238% (active); in the assay on NCI-H460 lung it was -43.4% (active); with HOP-92 NSCLC, -16.6% (active). The growth was -43% (active) in the assay with NCI-H522 lung, 6.83% (active) in the assay on A549/ATCC NSCLC, -8.73% (active) with 786-0 renal and -20.1% (active) with COLO 205 colon.

As for `CC(=C(c1ccc(OCCN2CCCCCC2)cc1)c1ccc(OCCN2CCCCCC2)cc1)c1ccc(Cl)cc1`, the growth is -96% (active) in the assay on NCI-H23 lung; -89.8% (active) in the assay on NCI-H226 lung; -100% (active) in the assay on NCI-H322M lung; -96.8% (active) with HOP-62 NSCLC; -54.1% (active) in the assay on NCI-H460 lung; -74.3% (active) in the assay with HOP-92 NSCLC. The growth with NCI-H522 lung was -92.7% (active); in the assay with A549/ATCC NSCLC, -98.4% (active); in the assay with 786-0 renal, -75.7% (active); in the assay with COLO 205 colon, -93% (active).

For `COc1ccc(-c2cc(C(=O)N=Nc3c(O)[nH]c4ccc(Br)cc34)c3ccccc3n2)cc1`, the growth in the assay on NCI-H23 lung is 5.57% (active); with NCI-H226 lung, 50.6%; in the assay on NCI-H322M lung, 70%; in the assay on HOP-62 NSCLC, 91.6%; in the assay on NCI-H460 lung, 5.22% (active); in the assay with HOP-92 NSCLC, 71.4%. Also, the growth was 57.7% with NCI-H522 lung, 61.1% with A549/ATCC NSCLC, 80.1% with 786-0 renal and 53.2% in the assay with COLO 205 colon.

For the molecule `C=C1CCC2C3(C)COC(c4cc(F)cc(F)c4)OC3CCC2(C)C1C/C=C1/C(=O)OCC1O` (stereo not given), the growth in the assay with NCI-H23 lung was -39.2% (active); with NCI-H226 lung, -20.9% (active); with NCI-H322M lung it was 24.5%; with HOP-62 NSCLC, -64.1% (active); in the assay on NCI-H460 lung, 13.1%; in the assay on HOP-92 NSCLC, -52.4% (active). Moreover, the growth was -79.8% (active) in the assay with NCI-H522 lung, 4.7% (active) with A549/ATCC NSCLC, -90.5% (active) in the assay on 786-0 renal and -68% (active) in the assay with COLO 205 colon.

Take `CN1C/C(=C\c2ccc(O)cc2O)c2[o+]c3cc(O)ccc3cc2C1`: the growth in the assay on NCI-H23 lung is 56.6%; in the assay on NCI-H226 lung, 56.3%; with NCI-H322M lung it was 88%; in the assay on HOP-62 NSCLC it was 77.8%; in the assay with NCI-H460 lung, 35.8%; in the assay on HOP-92 NSCLC, 58.8%. The growth was -0.58% (active) in the assay with NCI-H522 lung, 99.5% in the assay on A549/ATCC NSCLC, 41.7% in the assay on 786-0 renal and 58.3% in the assay with COLO 205 colon.
